Structures are written as SMILES. Records with an inconclusive call do not appear. A call without a number means that no potency is given here. Activity calls are given as the source filed them. The call rests on the fitted dose curve; in most records, active means well fitted inhibition curve with a large enough effect in the signal ratio in the repeat runs (not every such curve was filed as active); inconclusive means weak or mixed curves, or effect the other way; inactive means no such curve, though single readings can be large or run the other way; the % refers to the signal ratio.
Potency means the concentration at half of the fitted maximal effect.

In this test the target is Vitamin D3 receptor (Homo sapiens) (UniProt P11473). Kind of test: qHTS assay to identify small molecule antagonists of the vitamin D receptor (VDR) signaling pathway (AID 743223). Particulars: VDR-UAS-bla HEK293T, beta-lactamase FRET ratio, 16 h; series mostly up to 61 µM. From the text: U.S. Tox21 Program National Center for Advancing Translational Sciences [NCATS] NIH Chemical Genomics Center [NCGC] U.S. Environmental Protection Agency [EPA] National Institutes of Environmental Health Sciences [NIEHS] National Toxicology Program [NTP] U.S. Food and Drug Administration [FDA] Tox21 Assay Overview: The vitamin D receptor (VDR), a member of nuclear hormone receptor superfamily, plays a critical role in calcium homeostasis and bone metabolism. It is also involved in cell differentiation and growth, and thrombogenicity.
Sequence of Vitamin D3 receptor (Homo sapiens) (P11473 whole entry, looked up): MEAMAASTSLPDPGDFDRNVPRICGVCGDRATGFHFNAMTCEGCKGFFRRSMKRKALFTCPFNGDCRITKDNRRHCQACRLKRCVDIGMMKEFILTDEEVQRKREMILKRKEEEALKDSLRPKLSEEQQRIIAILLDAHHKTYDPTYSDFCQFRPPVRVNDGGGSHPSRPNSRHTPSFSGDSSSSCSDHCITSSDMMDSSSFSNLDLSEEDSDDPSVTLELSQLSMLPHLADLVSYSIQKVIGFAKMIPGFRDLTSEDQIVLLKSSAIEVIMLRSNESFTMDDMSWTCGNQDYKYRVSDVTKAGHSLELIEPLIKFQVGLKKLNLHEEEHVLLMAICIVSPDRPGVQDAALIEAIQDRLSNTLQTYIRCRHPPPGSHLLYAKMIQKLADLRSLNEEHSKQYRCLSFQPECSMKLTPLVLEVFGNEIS
Tox21 Assay Protocol Summary: VDR-bla cells were dispensed at 2,000 cells/5 uL of assay medium per well into black wall/clear-bottom 1536-well plates using a Multidrop Combi (Thermo Fisher Scientific, Waltham, MA) dispenser. After the assay plates were incubated at a 37C and 5% CO2 for 4 h, 23 nL of compounds dissolved in DMSO, positive controls or DMSO only was transferred to the assay plate by a Pintool station (Kalypsys, San Diego, CA), followed by addition of 1 uL of 1alpha, 25-Dihydroxy Vitamin D3 (3 nM, final concentration in the wells) using a Bioraptr Flying Reagent Dispenser (FRD) workstation (Beckman Coulter, Indianapolis, IN). The plates were incubated at 37C and 5% CO2 for 16 h, and then 1 uL of LiveBLAzerTM B/G FRET substrate was added using a Bioraptr FRD. The plates were incubated at room temperature for 2 h and fluorescence intensity was measured by an Envision plate reader (PerkinElmer, Shelton, CT).
Consider `CN(C)c1ccccc1`, for which the Potency result was “inactive”.

`CCC(=O)Nc1ccc(Cl)c(Cl)c1`: the Potency result was “inactive”.

As to `Clc1cccc(Cl)c1`, the Potency entry is “inactive”.

With `CC(C)=CC1C(C(=O)OCc2cccc(Oc3ccccc3)c2)C1(C)C` (stereo not given), the Potency result was “inactive”.

Take `O=C(O)CF`: the Potency entry was “inactive”.

Regarding `CC(C)CON=O`, the Potency result is “inactive”.

Turning to `CC1CC(=O)O1` (stereo not given), the Potency entry was “inactive”.

On to `CCCCCCCCCCCCCl`, for which the Potency entry is “inactive”.

As for `O=P(OCCCl)(OCCCl)OCCCl`, the Potency result was “inactive”.

Regarding `COP(=S)(OC)SCn1nnc2ccccc2c1=O`, the Potency entry was “inactive”.

With `O=[N+]([O-])/N=C1\NCCN1Cc1ccc(Cl)nc1`, the Potency entry is “inactive”.

Regarding `CCCCSP(=O)(SCCCC)SCCCC`, the Potency result was “inactive”.

Take `CCOP(=S)(OCC)SCSC(C)(C)C`: the Potency entry is “inactive”.

Turning to `Cn1c(-c2ccccc2)cc(-c2ccccc2)[n+]1C`, the Potency entry was “inactive”.

With `COP(=S)(OC)Oc1ccc(S(=O)(=O)N(C)C)cc1`, the Potency result was “inactive”.

On to `CCOS(=O)(=O)OCC`, for which the Potency entry is “inactive”.

Regarding `COP(=S)(OC)Oc1ccc(Sc2ccc(OP(=S)(OC)OC)cc2)cc1`, the Potency result is “inactive”.

As for `COP(=O)(NC(C)=O)SC` (stereo not given), the Potency entry was “inactive”.

`CC(C)(O)C#N`: the Potency entry was “inactive”.

Regarding `OCCOCCO`, the Potency entry was “inactive”.

Consider `Brc1ccc(Br)cc1`, for which the Potency entry is “inactive”.

With `O=C1Nc2ccc(Cl)cc2C(c2ccccc2)=NC1O` (stereo not given), the Potency result is “inactive”.

In the case of `CN(C)c1nc(=O)n(C2CCCCC2)c(=O)n1C`, the Potency result is “inactive”.

`Nc1ccc2ccccc2c1`: the Potency result was “inactive”.

`ClCC(Cl)CCl`: the Potency result is “inactive”.

On to `CC(C)=CC1C(C(=O)OCN2C(=O)C3=C(CCCC3)C2=O)C1(C)C` (stereo not given), for which the Potency result is “inactive”.

For `C=CC(Cl)CCl` (stereo not given), the Potency result was “inactive”.

With `CNC(=O)Oc1cccc2c1OC(C)(C)C2`, the Potency result is “inactive”.

Take `C=CC(=O)OCC(CC)(COC(=O)C=C)COC(=O)C=C`: the Potency is 6.92 µM (active).

As for `COc1ccc(O)c(C(C)(C)C)c1`, the Potency entry was “inactive”.

Consider `CCCCOCCOC(C)=O`, for which the Potency entry is “inactive”.

Regarding `NC(=O)CN1CCCC1=O`, the Potency result was “inactive”.

Take `CCCCOCC1CO1` (stereo not given): the Potency entry was “inactive”.

As to `CSc1nc(NC(C)C)nc(NC(C)C)n1`, the Potency result is “inactive”.

`O=C1CCCO1`: the Potency entry was “inactive”.

Take `CCOP(=O)(OCC)OCC`: the Potency entry was “inactive”.

In the case of `N#CCCCCC#N`, the Potency result was “inactive”.

With `CCOP(=S)(OCC)SCn1c(=O)oc2cc(Cl)ccc21`, the Potency entry is “inactive”.

Regarding `C=C(C)C#N`, the Potency entry is “inactive”.

For the molecule `c1ccc(C2CO2)cc1` (stereo not given), the Potency entry is “inactive”.

Values taken from PubChem BioAssay (Tox21).
